Results: PubChem BioAssay AID686971 (National Center for Advancing Translational Sciences (NCATS), 2013)
The whole screen tested about 360,000 compounds, of which about 7,500 (2.1%) were called active. Where a call stands in place of a potency, no number is given. Roughly 8% stayed inconclusive and do not appear here. Calls follow the shape of the dose curve; as a rule, active = well fitted cell-killing curve with a large enough effect; inconclusive = small, poorly fitted or top-dose-only effect, or effect the other way, or another doubt; inactive = no such curve, though single readings can be large or run the other way. The sample as a whole holds a higher share of actives than the screen did.
Potency is read from the fitted curve at half-maximal effect.

Experiment: qHTS for induction of synthetic lethality in tumor cells producing 2HG: qHTS for the HT-1080-IDH1KD cell line
Conditions: HT-1080 IDH1 knockdown viability, ATP luminescence, 48 h; series mostly up to 46.1 µM
Summary of the method: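 In this qHTS, HT-1080 cells depleted of IDH1 are exposed for 48 h at 37 °C to compound titrations. Toxicity is scored from CellTiter-Glo luminescence, with DMSO as full viability and medium alone as none.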
In the case of `C[C@@H]1CN([C@H](C)CO)C(=O)CCCn2cc(nn2)CO[C@H]1CN(C)S(C)(=O)=O`, the Potency is reported as “inactive”. In the case of `COc1cc(-c2nnc(NC(=O)CS(=O)(=O)c3ccc(Cl)cc3)o2)cc(OC)c1OC`, the Potency is reported as “inactive”. In the case of `CC(=O)c1ccc(OCC(=O)N(C)C2CCS(=O)(=O)C2)cc1` (centres undefined), the Potency is reported as “inactive”. For `COc1cccc(-n2c(SCC(=O)NC3CCS(=O)(=O)C3)nc3ccccc3c2=O)c1` (centres undefined), the Potency was “inactive”. For `COC(=O)c1ccc2nc(-c3cccc(Br)c3)c(Cc3ccccc3C(F)(F)F)n2c1`, the Potency was “inactive”. In the case of `COc1cccc(-n2c(SCC(=O)NC3CCCCC3)nc3n[nH]c(C)c3c2=N)c1`, the Potency is reported as 18.4 µM (active). In the case of `CCOC(=O)/C=C/C(=O)OCC(=O)NC(c1ccccc1)c1ccccc1`, the Potency is reported as 20.6 µM (active). For `Cc1ccc(S(=O)(=O)Oc2ccc(/C=N/NC(=O)c3ccncc3)cc2)cc1`, the Potency was “inactive”. For `CCC(C(=O)NCc1ccccc1)n1c(Cc2cc(F)cc(F)c2)nc2ccccc21` (centres undefined), the Potency was “inactive”. For `O=C1OCCC1=COCCCCOC=C1CCOC1=O`, the Potency was “inactive”. With `Cc1ccc(S(=O)(=O)Nc2nc(C)cc(-n3nc(C)cc3C)n2)cc1` the Potency was 15.8 µM (active). For `CC(C)(C(=O)N1CCC1(C)C(=O)NS(=O)(=O)c1ccc(Br)cc1)c1ccccc1` (centres undefined), the Potency was “inactive”. In the case of `C[C@H]1CN([C@@H](C)CO)C(=O)c2cc(Br)cnc2O[C@H]1CN(C)S(=O)(=O)c1cccs1`, the Potency is reported as “inactive”. For `Cc1ccc(C(=O)Nc2c(-c3ccccc3)[nH][nH]c2=O)cc1`, the Potency was “inactive”. With `Nc1c(C(=O)NCc2ccccc2)nnn1Cc1cccc(Cl)c1` the Potency was 14.6 µM (active). For `CCN(CC)CCn1cnc2c1c(=O)[nH]c(=O)n2Cc1ccccc1`, the Potency was “inactive”. In the case of `CCCS(=O)(=O)NC(=O)C1(C)CCN(C(=O)c2sccc2C)C1` (centres undefined), the Potency is reported as “inactive”. With `CN(C)C(CNC(=O)c1cc(Br)c(Br)s1)c1ccco1` (centres undefined) the Potency was “inactive”. For `C/C(=N\Nc1ccc(Cl)nn1)c1ccccc1O`, the Potency was 3.26 µM (active). For `COc1ccc(OCCCC(=O)Oc2ccc(OC)cc2)cc1`, the Potency was “inactive”. With `COc1ccc(-c2nc(-c3ccccc3)no2)c(OC)c1` the Potency was 14.1 µM (active). With `CC(=O)Oc1ccc2c(c1)C(=O)c1ccccc1C2=O` the Potency was “inactive”. In the case of `C/C(=N\NC(=S)NCc1ccccc1)c1ccc(Cl)cc1`, the Potency is reported as “inactive”. With `CCC(CC)C(C(=O)NC1CCCC1)N1CCN(c2cc(C)nc3ccccc23)CC1` (centres undefined) the Potency was “inactive”. For `Cc1cccc(CN2CCN(C3CN(Cc4cn(Cc5cc(C)cc(C)c5)nn4)S(=O)(=O)C3)CC2)c1` (centres undefined), the Potency was “inactive”. For `CCOC(=O)C1CCCN(C(=O)/C=C/c2ccc(OC)cc2)C1` (centres undefined), the Potency was “inactive”. In the case of `COc1cccc(NC(=O)C2(C)CCN2Cc2ccccc2Cl)c1` (centres undefined), the Potency is reported as “inactive”. With `Cc1ccc2nc(/C(C#N)=C\c3ccc(OC(=O)c4cccs4)cc3)[nH]c2c1` the Potency was 7.94 µM (active). In the case of `COc1ccc(NC(=O)CSc2nnnn2-c2cccc(OC)c2)cc1`, the Potency is reported as “inactive”. With `C=CCSc1nc2c(c(=O)[nH]c(=O)n2C)n1Cc1ccccc1` the Potency was “inactive”. For `NC(=O)c1ccccc1N(Cc1ccccc1)S(=O)(=O)c1ccccc1`, the Potency was “inactive”. For `O=C(COc1ccc(Br)cc1F)NC1CCN(Cc2ccccc2)CC1`, the Potency was “inactive”. For `O=C(Nc1ccc(F)cc1)C(CCc1ccccc1)N1CCN(CC(=O)N2CCCC2)CC1` (centres undefined), the Potency was “inactive”. For `CN(CCO)C(=O)c1nc[nH]c1C(=O)N(C)Cc1ccccc1`, the Potency was “inactive”. In the case of `Cc1cc(NC(=O)CCC(=O)N(c2cccc(F)c2)C(C(=O)NC2CCCC2)c2ccncc2)no1` (centres undefined), the Potency is reported as “inactive”. For `CO[C@@H]1CN(C)C(=O)c2cc(NC(=O)Nc3cc(F)ccc3F)ccc2OC[C@H](C)N(C(=O)c2ccccn2)C[C@@H]1C`, the Potency was “inactive”. For `O=S1(=O)CC(N2CCN(Cc3ccccc3F)CC2)CN1Cc1cn(Cc2cccc(C(F)(F)F)c2)nn1` (centres undefined), the Potency was “inactive”. With `COc1ccccc1CN1CCN(C(c2ccccc2)c2ccccc2)CC1` the Potency was “inactive”. In the case of `CCCCCc1c(C)nc(N2CCN(Cc3ccc4c(c3)OCO4)CC2)[nH]c1=O`, the Potency is reported as “inactive”. With `CN(C)CCOc1ccc(Cl)cc1C(C)(C)C` the Potency was “inactive”. For `Fc1ccc2[nH]c3c(N4CCN(Cc5ccc6c(c5)OCO6)CC4)ncnc3c2c1`, the Potency was 23.1 µM (active). For `CSc1nc(N(C)NC(=O)c2cccc(C)c2)c2ccccc2n1`, the Potency was 0.0461 µM (active). In the case of `COC(=O)[C@@]1(Cc2ccc(F)cc2)[C@H]2c3cc(C(=O)N4CCCC4)n(Cc4ccc(OC(F)(F)F)cc4)c3C[C@H]2CN1C(=O)c1ccccc1`, the Potency is reported as 23.1 µM (active). For `Cc1ccc(S(=O)(=O)C2(S(=O)(=O)c3ccc(C)cc3)CCCC2)cc1`, the Potency was 11.6 µM (active). In the case of `CC1C(=O)N(Cc2cn(CC3CCCCC3)nn2)CCS(=O)(=O)N1Cc1ccc(-c2cccc(N(C)C)c2)cc1` (centres undefined), the Potency is reported as “inactive”. For `Cc1ccc(F)c(S(=O)(=O)NC(=O)C2(C)CCN2C(=O)CCc2cccs2)c1` (centres undefined), the Potency was “inactive”. In the case of `COc1ccc(CCC(=O)c2ccc(OC)cc2)cc1`, the Potency is reported as “inactive”. With `O=C(Nc1ccc2nc3n(c(=O)c2c1)CCCC3)c1ccc(Cl)nc1` the Potency was “inactive”. With `O=C(N/N=C/c1ccccc1O)C1CCCC1` the Potency was 23.1 µM (active). In the case of `Cc1cc(Br)ccc1NC(=O)CCCOc1cc(=O)n(C)c2ccccc12`, the Potency is reported as “inactive”. With `CCCNC(=O)c1cc(C2CCCCN2S(=O)(=O)c2ccc(C#N)cc2)on1` (centres undefined) the Potency was “inactive”. With `COC(=O)C1(C(=O)OC)C/C=C\CN(S(=O)(=O)c2ccccc2[N+](=O)[O-])CCC1` the Potency was “inactive”. With `O=[N+]([O-])c1ccc(C=Nc2ccc(Cl)cc2Cl)s1` the Potency was 11.2 µM (active). In the case of `O=C(NC(Nc1nc2ccc([N+](=O)[O-])cc2s1)(C(F)(F)F)C(F)(F)F)c1ccccc1`, the Potency is reported as 5.17 µM (active). In the case of `O=C(NCc1ccc(F)cc1)c1cc(C2CCCCN2C(=O)C2CCCCC2)on1` (centres undefined), the Potency is reported as “inactive”. In the case of `CC1(C(=O)NS(=O)(=O)c2ccc(Cl)cc2)CCN1C(=O)CC1CCCC1` (centres undefined), the Potency is reported as “inactive”. For `CC1(C(=O)NS(=O)(=O)c2cccc(F)c2)CCN1C(=O)c1cccc2ccccc12` (centres undefined), the Potency was “inactive”. With `O=C1c2ccccc2C(c2nc3ccccc3[nH]2)N1c1ccccc1` (centres undefined) the Potency was “inactive”. In the case of `O=C1[C@@H](c2ccccc2)[C@@H](c2ccccc2)N1c1cccnc1`, the Potency is reported as 16.4 µM (active). In the case of `CCOC(=O)c1c(NC(=O)COC(=O)c2ccc(S(=O)(=O)C(F)F)cc2)sc(C(=O)N(C)C)c1C`, the Potency is reported as “inactive”. With `COC(=O)[C@]12CCCCC=C1N(Cc1ccco1)C(=O)[C@H](CC(=O)NCC1CCCCC1)C2` the Potency was “inactive”. In the case of `COc1ccc(CC2c3cc(OC)c(OC)cc3CC[N+]2(C)CCC(=O)OCCCCCOC(=O)CC[N+]2(C)CCc3cc(OC)c(OC)cc3C2Cc2ccc(OC)c(OC)c2)cc1OC` (centres undefined), the Potency is reported as 20.6 µM (active). In the case of `O=[N+]([O-])/C=C/c1ccc2c(ccn2Cc2ccccc2)c1`, the Potency is reported as 16.4 µM (active). In the case of `NS(=O)(=O)c1ccc(CCNS(=O)(=O)c2cccc3cccnc23)cc1`, the Potency is reported as “inactive”. For `C=CCn1c(CC(=O)Nc2cccc(OC)c2)nnc1SCC(=O)NC1CCCCC1`, the Potency was “inactive”. In the case of `CC(CC(=O)O)C(=O)c1ccc(Cl)c([N+](=O)[O-])c1` (centres undefined), the Potency is reported as “inactive”. With `COc1ccccc1NC(=O)C1=C(C)Nc2nc3ccccc3n2C1c1cccs1` (centres undefined) the Potency was 5.17 µM (active). For `CC(C)NC(=O)Nc1ccc2c(c1)C(=O)N([C@H](C)CO)C[C@H](C)[C@@H](CN(C)Cc1ccc(C(F)(F)F)cc1)OCCCC[C@@H](C)O2`, the Potency was “inactive”. For `COCCNC(=O)c1cc2c(Br)ccc(Br)c2nc1N`, the Potency was “inactive”. For `CC1(C(=O)NS(=O)(=O)C2CC2)CCCN(C(=O)CSc2ccccc2)C1` (centres undefined), the Potency was “inactive”. For `COc1cccc(OCC(=O)NCCS(=O)(=O)N2CCN(c3ccccc3)CC2)c1`, the Potency was “inactive”. With `CC(C)OC(=O)CC(=O)CC(O)c1cccc([N+](=O)[O-])c1` (centres undefined) the Potency was “inactive”. With `O=C(NCC(F)(F)F)c1ccc(S(=O)(=O)NCCc2ccc3c(c2)OCCO3)cc1` the Potency was “inactive”. In the case of `CSc1ncnc2c1ncn2CCCNCC1CCCCC1`, the Potency is reported as “inactive”. In the case of `COc1ccc2c(c1)CCCO[C@]21O[C@H](CCO)C[C@H](O)[C@H]1O`, the Potency is reported as “inactive”. With `Nc1ncnc2c1ncn2[C@@H]1O[C@H](CNC(=O)[C@H](N)Cc2cccnc2)[C@@H](O)[C@H]1O` the Potency was “inactive”. For `O=C1C(Cl)=C(Oc2ccccc2)C(=O)c2ccccc21`, the Potency was 2.59 µM (active). In the case of `Cc1ccc(S(=O)(=O)N2CC3C(=O)C[C@@H](c4ccccc4Cl)N(S(=O)(=O)c4ccc(C)cc4)C3CC2c2ccccc2)cc1` (some centres undefined), the Potency is reported as “inactive”. In the case of `OC[C@@H]1CN(Cc2ccc(-c3ccccc3)cc2)C[C@H](n2cnc3c(NC4CCCC4)ncnc32)O1`, the Potency is reported as 20.6 µM (active). For `CC1CCN(C(=O)CSc2nnc(-c3ccco3)n2N)CC1`, the Potency was “inactive”. In the case of `COc1ccc(C(O)C(O)(C(=O)OC(C)C)c2ccc(C)cc2)cc1` (centres undefined), the Potency is reported as “inactive”. In the case of `c1ccc(C(c2ccccc2)N2CCN(Cc3nnnn3C3CCCCC3)CC2)cc1`, the Potency is reported as “inactive”. For `CCCCn1nnnc1C(c1ccccc1)N1CCN(c2ccccc2OC)CC1` (centres undefined), the Potency was “inactive”. For `Cc1nnnn1/C(=C\c1ccccc1)C(=O)OCC(=O)N1CC2(C)CC1CC(C)(C)C2` (centres undefined), the Potency was 14.6 µM (active). With `OC(c1ccccc1)c1nc(/C=C/c2ccc(C(F)(F)F)cc2)cs1` (centres undefined) the Potency was “inactive”. For `Cn1ncc([N+](=O)[O-])c1C(=O)Nc1cc(Cl)ccc1Cl`, the Potency was “inactive”. In the case of `Cc1ccccc1CN1C(=O)CSCC1(C)C(=O)Nc1c(C)cccc1C` (centres undefined), the Potency is reported as “inactive”. In the case of `O=C(NC1CCN(Cc2ccccc2)CC1)c1cc(Br)c(Br)[nH]1`, the Potency is reported as “inactive”. In the case of `CC1(C(=O)NS(=O)(=O)c2ccccc2)CCN1C(=O)Cc1ccc(-c2ccccc2)cc1` (centres undefined), the Potency is reported as “inactive”. In the case of `COc1ccc(C(=O)Nc2ccccc2C(=O)N2CCN(c3ccccc3)CC2)cc1`, the Potency is reported as “inactive”. In the case of `CCOc1ccc(C(C)C)cc1S(=O)(=O)n1nc(C)cc1C`, the Potency is reported as “inactive”. With `CCCCc1ccc(S(=O)(=O)NC(=O)C2(C)CCN2C(=O)c2ccccc2)cc1` (centres undefined) the Potency was “inactive”. In the case of `Cc1ccc(C)c(NC(=S)NNC(=O)c2csc(C)c2)c1`, the Potency is reported as “inactive”. In the case of `Nc1ncnc2c1ncn2[C@@H]1O[C@H](C(=O)NCC(F)(F)F)[C@@H](O)[C@H]1O`, the Potency is reported as “inactive”. In the case of `CC(=O)Nc1ccc(Nc2cc(C)nc(Nc3ccc(NC(C)=O)cc3)n2)cc1`, the Potency is reported as “inactive”. In the case of `COc1ccccc1N1CCN(C(=O)c2ccc(Cl)c(S(=O)(=O)N3CCCC3)c2)CC1`, the Potency is reported as “inactive”. In the case of `COc1cc(NC(=O)C2=C(C)OCCS2)c(Cl)cc1C(=O)NCCCN1CCCC(C)C1` (centres undefined), the Potency is reported as “inactive”. With `COc1ccc(-c2nn(-c3ccccc3)cc2C(=O)Nc2nccs2)cc1OC` the Potency was “inactive”. In the case of `Oc1c(Cl)cc(Cl)c(Cl)c1Cc1c(O)c(Cl)cc(Cl)c1Cl`, the Potency is reported as 7.31 µM (active).
